Most compounds without a hit are left out; they make up all but 28% or so of the library.
Mac1 fbg enh: increases human CD11b/CD18 adhesion to fibrinogen. K562 CD11b/CD18 adhesion to fibrinogen, ATPlite luminescence. activation, % at 10 µM. 93,000 tested, 0.07% active. AID 1499;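 active = 10 µM primary screen giving 50% or more activity, confirmed by 40% or more on retest at that dose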
Target sequence (P05107 whole entry, looked up, other chains not shown): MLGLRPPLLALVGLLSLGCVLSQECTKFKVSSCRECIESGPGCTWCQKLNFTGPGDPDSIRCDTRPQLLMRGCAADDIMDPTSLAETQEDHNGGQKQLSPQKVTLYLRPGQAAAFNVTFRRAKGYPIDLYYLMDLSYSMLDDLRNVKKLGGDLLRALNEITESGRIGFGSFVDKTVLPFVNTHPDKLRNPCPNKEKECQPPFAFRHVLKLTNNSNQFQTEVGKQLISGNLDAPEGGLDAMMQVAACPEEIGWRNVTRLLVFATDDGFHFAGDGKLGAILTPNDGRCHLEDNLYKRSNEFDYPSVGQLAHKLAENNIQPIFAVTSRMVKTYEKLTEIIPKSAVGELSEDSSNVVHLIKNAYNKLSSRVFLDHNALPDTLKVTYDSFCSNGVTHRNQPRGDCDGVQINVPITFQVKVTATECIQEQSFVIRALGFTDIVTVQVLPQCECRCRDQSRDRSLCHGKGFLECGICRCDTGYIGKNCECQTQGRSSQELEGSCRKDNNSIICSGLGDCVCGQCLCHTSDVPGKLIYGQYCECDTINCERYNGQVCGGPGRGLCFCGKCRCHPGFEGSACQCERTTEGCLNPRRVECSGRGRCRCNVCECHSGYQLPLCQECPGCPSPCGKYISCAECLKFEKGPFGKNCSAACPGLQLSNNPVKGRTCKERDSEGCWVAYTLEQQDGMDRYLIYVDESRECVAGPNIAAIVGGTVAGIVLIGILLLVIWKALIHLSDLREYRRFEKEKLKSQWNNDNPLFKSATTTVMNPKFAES
CYP2C19 activ: cytochrome P450 2C19 (human) activation. P33261. recombinant CYP2C19, luciferin-H EGE luminescence; hits give high values; 0 = fully inhibited enzyme, 1 = untreated enzyme. activation factor at 5 µM. 96,000 tested, under 10 active;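 active = activation factor of at least 2 at 5 µM in the primary screen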;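 note: 0 = wells with 2.5 mM tranylcypromine and 1 = vehicle-only wells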
CYP2C19 inh: human CYP2C19 inhibition. AID 778. inhibition, % at 5 µM. CYP2C19 Supersomes, luciferin-H EGE luminescence, 30 min. 96,000 tested, 21% active. P33261;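 active = CYP2C19 inhibition above a set limit at 5 µM in the primary screen, cut at about 50% in these data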;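 note: plate controls were negative control wells for no effect and 2.5 mM tranylcypromine positive control for full effect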
CD11b adhes inh: CD11b/CD18-fibrinogen binding inhibition; P05107+P11215; K562 CD11b/CD18 adhesion to fibrinogen, ATPlite luminescence; Mn2+ added to activate the integrin; inhibition, % at 10 µM; 93,000 tested, 0.54% active; AID 1497;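 active = primary inhibition of 50% or more at 10 µM, then 40% or more on retest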
CYP2C9 act: increases human cytochrome P450 2C9 activity; P11712; recombinant CYP2C9, luciferin-H conversion, luminescence; hits give high values; factor 1 = untreated enzyme, 0 = blocked; activation factor at 5 µM; 96,000 tested, 1.4% active; AID 1024;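 active = activation factor of 2 or more for CYP2C9 at a 5 µM dose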;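 note: 0 = sulfaphenazole-blocked wells and 1 = vehicle-only wells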
CYP2C9 inh: human CYP2C9 inhibition. AID 777. 96,000 tested, 20% active. inhibition, % at 5 µM. P11712. CYP2C9 Supersomes, luciferin-H conversion, luminescence;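 active = blocking of liver enzyme CYP2C9 beyond about 50% at 5 µM, limit read from the data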
Active calls of the source: *; . = no result shown.

SMILES | Mac1 fbg enh | CYP2C19 activ | CYP2C19 inh | CD11b adhes inh | CYP2C9 act | CYP2C9 inh
O=C(NC1CCCCC1)C1CCN(S(=O)(=O)N2CCCCCC2)CC1 | -6 | 1 | 0 | 9 | 0.9 | 9
CC1(CC(=O)O)SC(=O)NC1=O (stereo unspecified) | . | 1.1 | -15 | . | 1.4 | -36
Cc1cc(C)n(-c2c(F)c(F)c(CN3CCOCC3)c(F)c2F)n1 | 0 | 1 | 3 | -14 | 0.8 | 18
CCOC(=O)C(Cc1ccccc1)NS(=O)(=O)c1ccc(NC(C)=O)cc1 (stereo unspecified) | . | 0.3 | 67* | . | 1 | 3
CC(=O)c1cccc(NS(=O)(=O)c2cc(OCC(N)=O)c(C)cc2Cl)c1 | -1 | 0.9 | 13 | 0 | 0.7 | 28
CC1=C(C(=O)Nc2ccccc2)C(c2ccc(C)o2)n2ncnc2N1 (stereo unspecified) | -1 | 1 | -1 | 1 | 1 | 2
CCOC(=O)C1=C(N)n2c(s/c(=C/c3ccco3)c2=O)=C(C(=O)OC)C1c1ccco1 (stereo unspecified) | 48 | 0.8 | 24 | 4 | 0.2 | 78*
c1ccc(-c2nnc(CN3CCC4(CC3)OCCO4)o2)cc1 | 0 | 0.5 | 53* | -10 | 1 | 3
CC(C)COP(=O)(c1ccc(N(C)C)cc1)C(O)c1ccncc1 (stereo unspecified) | -1 | 0.3 | 72* | 44 | 0.4 | 58*
O=C(COc1ccc(Br)cc1)NCc1ccccn1 | -3 | 0.4 | 65* | -17 | 0.6 | 37
CC(C)CCSc1nc(N)c(C#N)cc1C#N | . | 0.9 | 14 | . | 0.8 | 24
O=C(NC(=S)Nc1cccc(Cl)c1N1CCCCC1)c1cccs1 | . | 0.9 | 14 | . | 0.4 | 59*
CCOC(=O)CCC(NC(=O)CCCC(=O)NC(CCC(=O)OCC)C(=O)OCC)C(=O)OCC (stereo unspecified) | 2 | . | . | -2 | . | .
Cc1ccc(C)c2[nH]c(=O)c(CCNC(=O)C(C)(C)C)cc12 | -2 | 0.7 | 34 | 6 | 0.9 | 7
O=C(c1ccncc1)N(Cc1ccccc1)Cc1nc2ccccc2c(=O)[nH]1 | 1 | 0.4 | 56* | -6 | 0.1 | 93*
COc1ccc(CNC(=O)c2cnc3cc(C)ccn3c2=O)cc1 | 7 | 0.4 | 62* | -8 | 0.8 | 20
COc1ccc(C(=O)C(CN2CCCC2)c2ccccc2)cc1 (stereo unspecified) | 3 | 0.8 | 17 | 0 | 0.8 | 18
CCOC(=O)c1ccc(NC(=O)CNC(=O)c2ccccc2)cc1 | . | 0.8 | 16 | . | 0.9 | 8
CCOc1ccc(NC(=O)Cn2nnc(C(=O)NCc3ccccc3OC)c2N)cc1 | . | 0.9 | 12 | . | 2.1* | -113
C=C(c1ccc(OC)cc1)c1ccc(OC)cc1 | -2 | 1.1 | -14 | -4 | 0.6 | 36
CC(=O)Nc1nonc1-n1nnc(C(=O)NCc2ccccc2)c1C | 1 | 0.2 | 83* | -3 | 0.3 | 70*
CCOC(=O)c1ccc(Nc2ncnc3ccc(C)cc23)cc1 | -4 | 0.8 | 19 | -1 | 1.1 | -5
COc1ccc(S(=O)(=O)Nc2cc(Cl)ccc2OC)cc1 | 1 | 0 | 99* | 7 | 0.6 | 38
C/C(=N/NC(=O)c1cc2ccccc2cc1O)C1C(=O)c2ccccc2C1=O | 73 | 0.1 | 91* | -3 | 0 | 98*
Cc1ccc(OCc2ccc(C(=O)Nc3nc4ccccc4n3Cc3ccccc3)o2)c([N+](=O)[O-])c1 | 3 | 0.8 | 21 | -1 | 0.4 | 63*
SMILES | Mac1 fbg enh | CYP2C19 activ | CYP2C19 inh | CD11b adhes inh | CYP2C9 act | CYP2C9 inh
Cc1ccc2nc(-c3ccccn3)cc(C(=O)N3CCN(c4ncccn4)CC3)c2c1 | 8 | 0.8 | 20 | 0 | 0.5 | 54*
Cc1ccc(/C=C2\OC(=O)c3ccccc32)cc1 | . | 1 | 5 | . | 0.8 | 17
COCCNC(=O)c1c(CSc2ccc(F)cc2)noc1C(=O)NCc1ccccc1 | 0 | 0.9 | 13 | -8 | 0.9 | 6
CCn1c(N)c(C(=O)NCCCOC)sc1=S | 0 | 0.8 | 20 | -7 | 0.8 | 16
Cc1sc(N/N=C/c2cccs2)nc1-c1ccccc1 | -2 | . | . | 8 | . | .
Cc1ccc(-c2nnn(CC(=O)NC3CC4CCC3C4)n2)cc1 (stereo unspecified) | -2 | 0.9 | 10 | -2 | 0.8 | 24
CC(=O)Nc1cc(S(=O)(=O)Nc2cccc(C)c2)c(C)cc1C | . | 0.4 | 65* | . | 1.6 | -56
COc1ccc(CCNC(=O)C2CCN(S(=O)(=O)c3cccc4nsnc34)CC2)cc1OC | . | 1 | 2 | . | 0.9 | 11
CCCNC(=O)N1CCC(C(=O)c2ccc(Cl)cc2)CC1 | . | 0.9 | 7 | . | 0.9 | 11
N#Cc1ccc(N2CCN(C(=O)c3cccc(F)c3)CC2)c(F)c1 | -4 | 0.1 | 92* | -16 | 0.7 | 31
COc1cccc(-c2nnc3sc(-c4ccc(Cl)cc4)nn23)c1 | -4 | 0.6 | 36 | 10 | 0.3 | 66*
COc1ccc(Br)cc1CNC(=O)CCN1C(=O)COc2ccccc21 | -1 | 0.2 | 81* | -13 | 1.1 | -8
COc1ccc(N(CC(=O)NCc2cccnc2)S(=O)(=O)c2c(C)nn(C)c2C)cc1 | -3 | 0.4 | 64* | -22 | 0.9 | 14
CCOC(=O)C1Cc2c([nH]c3ccccc23)CN1 (stereo unspecified) | 7 | 0.4 | 56* | 4 | 1 | 3
COc1ccc(C2C(C(=O)Nc3ccccn3)=C(C)Nc3ncnn32)c(OC)c1 (stereo unspecified) | 1 | 1 | -2 | 5 | 0.6 | 38
O=C(c1ccccc1Cl)N1CCN(c2ccccn2)CC1 | 8 | 0.2 | 82* | -12 | 0.2 | 78*
CCN(C(=O)c1coc(=O)c2ccccc12)c1cc(OC)ccc1OC | 0 | 0.6 | 38 | 0 | 0.4 | 64*
COc1ccc(CNC(=O)C2CC(c3cccc([N+](=O)[O-])c3)=NO2)cc1 (stereo unspecified) | . | 0.8 | 22 | . | 1.1 | -13
COC(=O)c1c(NC(C)=O)sc(Cc2ccccc2)c1C | . | 0.7 | 30 | . | 0.8 | 22
O=C(Nc1ccc(N2CCOCC2)cc1)C1CC1 | 2 | 1 | 3 | -27 | 1.1 | -6
CC(=O)c1c[nH]c(C(=O)NCC2CCCO2)c1 (stereo unspecified) | -2 | 0.3 | 69* | -6 | 0.9 | 11
COc1ccc(CCNC(=O)c2cc3sc(Cl)cc3n2C)cc1OC | 0 | 0.3 | 69* | -20 | 0.3 | 74*
Cc1nn2c(-c3cccc(NC(=O)CSc4nc5ccccc5o4)c3)nnc2c2ccccc12 | 68 | 0 | 98* | -19 | 0.1 | 92*
Cc1c(NC(=O)c2ccc(Br)o2)c(=O)n(-c2ccccc2)n1C | -2 | 0.9 | 7 | 1 | 1 | 5

Screening data: PubChem, Sanford-Burnham Center for Chemical Genomics
